According to the supplement of paper PMC8728848:
The entries come from a sample that favours the strongest signals as a whole.

Legend:
Test in all cases: glycan array binding signal (z-score within array); higher = stronger binding
Settings in all cases: glycan notation: IUPAC condensed, linker removed
[1] = biological target: Fuc(a1-2)Gal(b1-3)GalNAc(b1-3)Gal
Outline: (§1)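 Glycan array data came from 3228 arrays in the Consortium for Functional Glycomics database, and only arrays with an available protein sequence were kept. Glycan names were put into IUPAC-condensed notation, and columns mapping to the same glycan were averaged. The binding signal is a within-array Z-score, averaged across arrays of one protein sequence run at different concentrations or buffers and across linkers. A negative Z-score can be read as non-binding.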

[2] = biological target: Fuc(a1-2)Gal(b1-3)GalNAc(b1-3)Gal(a1-4)Gal(b1-4)Glc
Outline: as §1

[3] = biological target: Fuc(a1-2)Gal(b1-4)GlcNAc
Outline: as §1

[4] = biological target: Fuc(a1-2)[Gal(a1-3)]Gal
Outline: as §1

[5] = biological target: Fuc(a1-2)[GalNAc(b1-3)]Gal
Outline: as §1

[6] = biological target: Fuc(a1-3)[Gal(b1-4)]Glc6S
Outline: as §1

[7] = biological target: Gal(a1-3)[Gal(a1-4)]Gal(b1-4)GlcNAc
Outline: as §1

[8] = biological target: Gal(a1-4)Gal(b1-4)GlcNAc
Outline: as §1

[9] = biological target: Gal(b1-3)[GlcNAc(b1-6)]GalNAc
Outline: as §1

[10] = biological target: Gal(b1-4)GlcNAc(b1-3)Gal(b1-4)Glc
Outline: as §1

[11] = biological target: Gal(b1-4)GlcNAc(b1-3)[Gal(b1-4)GlcNAc(b1-6)]Gal(b1-4)GlcNAc
Outline: as §1

[12] = biological target: Gal(b1-4)GlcNAc(b1-6)Gal(b1-4)GlcNAc
Outline: as §1

[13] = biological target: Gal(b1-4)GlcNAc(b1-6)[Gal(b1-3)]GalNAc
Outline: as §1

[14] = biological target: Gal3S4S(b1-4)GlcNAc
Outline: as §1

[15] = biological target: Gal3S6S(b1-4)GlcNAc6S
Outline: as §1

[16] = biological target: Gal6S(b1-4)Glc6S
Outline: as §1

[17] = biological target: GlcNAc(a1-3)Gal(b1-4)GlcNAc
Outline: as §1

[18] = biological target: GlcNAc(b1-3)Man
Outline: as §1

[19] = biological target: GlcNAc(b1-3)[GlcNAc(b1-6)]GalNAc
Outline: as §1

[20] = biological target: GlcNAc(b1-4)Gal(b1-4)GlcNAc
Outline: as §1

[21] = biological target: GlcNAc(b1-4)GlcNAc(b1-4)GlcNAc(b1-4)GlcNAc(b1-4)GlcNAc(b1-4)GlcNAc
Outline: as §1

[22] = biological target: Kdn(a2-3)Gal(b1-3)GlcNAc
Outline: as §1

[23] = biological target: Man(a1-2)Man(a1-3)[Man(a1-2)Man(a1-6)]Man
Outline: as §1

[24] = biological target: Man(b1-4)GlcNAc
Outline: as §1

[25] = biological target: Neu5Ac(a2-3)Gal(b1-3)GalNAc6S
Outline: as §1

[26] = biological target: Neu5Ac(a2-3)Gal(b1-4)GlcNAc(b1-2)Man(a1-3)[Neu5Ac(a2-6)Gal(b1-4)GlcNAc(b1-2)Man(a1-6)]Man(b1-4)GlcNAc(b1-4)GlcNAc
Outline: as §1

[27] = biological target: Neu5Ac(a2-6)Gal(b1-4)GlcNAc(b1-2)Man(a1-3)[Neu5Ac(a2-6)Gal(b1-4)GlcNAc(b1-2)Man(a1-6)]Man(b1-4)GlcNAc(b1-4)GlcNAc
Outline: as §1

[28] = biological target: Neu5Gc(a2-3)Gal(b1-4)Glc
Outline: as §1

[29] = biological target: Neu5Gc(a2-6)GalNAc
Outline: as §1

[30] = biological target: Fuc(a1-2)Gal(b1-3)GalNAc(b1-4)[Neu5Ac(a2-3)]Gal(b1-4)Glc
Outline: as §1

[31] = biological target: Fuc(a1-2)[GalNAc(a1-3)]Gal(b1-4)[Fuc(a1-3)]GlcNAc
Outline: as §1

[32] = biological target: Fuc(a1-2)[GalNAc(a1-4)]Gal(b1-4)GlcNAc
Outline: as §1

[33] = biological target: Gal(a1-2)Gal
Outline: as §1

[34] = biological target: Gal(b1-3)[Fuc(a1-4)]GlcNAc(b1-3)Gal(b1-4)[Fuc(a1-3)]GlcNAc
Outline: as §1

[35] = biological target: Gal(b1-4)GlcNAc(b1-3)Gal(b1-4)GlcNAc(b1-3)Gal(b1-4)GlcNAc
Outline: as §1

[36] = biological target: Gal(b1-4)GlcNAc(b1-6)Gal(b1-4)GlcNAc(b1-6)GalNAc
Outline: as §1

[37] = biological target: Gal(b1-4)GlcNAc(b1-6)GalNAc
Outline: as §1

[38] = biological target: Gal3S(b1-3)GalNAc
Outline: as §1

[39] = biological target: Gal3S(b1-4)Glc6S
Outline: as §1

[40] = biological target: Gal3S(b1-4)GlcNAc6S
Outline: as §1

[41] = biological target: Gal4S6S(b1-4)GlcNAc
Outline: as §1

[42] = biological target: GlcA(b1-3)Gal
Outline: as §1

[43] = biological target: GlcNAc(b1-2)Man(a1-3)[GlcNAc(b1-2)Man(a1-6)]Man(b1-4)GlcNAc(b1-4)GlcNAc
Outline: as §1

[44] = biological target: GlcNAc(b1-6)GalNAc
Outline: as §1

[45] = biological target: Man(a1-2)Man(a1-3)[Man(a1-6)]Man(a1-6)[Man(a1-2)Man(a1-3)]Man(b1-4)GlcNAc(b1-4)GlcNAc
Outline: as §1

[46] = biological target: Neu5Ac(a2-3)Gal(b1-3)GalNAc(b1-3)Gal(b1-4)GlcNAc
Outline: as §1

[47] = biological target: Neu5Ac(a2-3)Gal(b1-4)[Fuc(a1-3)]GlcNAc(b1-3)Gal
Outline: as §1

[48] = biological target: Neu5Ac(a2-3)[Neu5Ac(a2-6)]GalNAc
Outline: as §1

B1: Factor H (Homo sapiens), P08603 (protein)
chain: MRLLAKIICLMLWAICVAEDCNELPPRRNTEILTGSWSDQTYPEGTQAIYKCRPGYRSLGNVIMVCRKGEWVALNPLRKCQKRPCGHPGDTPFGTFTLTGGNVFEYGVKAVYTCNEGYQLLGEINYRECDTDGWTNDIPICEVVKCLPVTAPENGKIVSSAMEPDREYHFGQAVRFVCNSGYKIEGDEEMHCSDDGFWSKEKPKCVEISCKSPDVINGSPISQKIIYKENERFQYKCNMGYEYSERGDAVCTESGWRPLPSCEEKSCDNPYIPNGDYSPLRIKHRTGDEITYQCRNGFYPATRGNTAKCTSTGWIPAPRCTLKPCDYPDIKHGGLYHENMRRPYFPVAVGKYYSYYCDEHFETPSGSYWDHIHCTQDGWSPAVPCLRKCYFPYLENGYNQNYGRKFVQGKSIDVACHPGYALPKAQTTVTCMENGWSPTPRCIRVKTCSKSSIDIENGFISESQYTYALKEKAKYQCKLGYVTADGETSGSITCGKDGWSAQPTCIKSCDIPVFMNARTKNDFTWFKLNDTLDYECHDGYESNTGSTTGSIVCGYNGWSDLPICYERECELPKIDVHLVPDRKKDQYKVGEVLKFSCKPGFTIVGPNSVQCYHFGLSPDLPICKEQVQSCGPPPELLNGNVKEKTKEEYGHSEVVEYYCNPRFLMKGPNKIQCVDGEWTTLPVCIVEESTCGDIPELEHGWAQLSSPPYYYGDSVEFNCSESFTMIGHRSITCIHGVWTQLPQCVAIDKLKKCKSSNLIILEEHLKNKKEFDHNSNIRYRCRGKEGWIHTVCINGRWDPEVNCSMAQIQLCPPPPQIPNSHNMTTTLNYRDGEKVSVLCQENYLIQEGEEITCKDGRWQSIPLCVEKIPCSQPPQIEHGTINSSRSSQESYAHGTKLSYTCEGGFRISEENETTCYMGKWSSPPQCEGLPCKSPPEISHGVVAHMSDSYQYGEEVTYKCFEGFGIDGPAIAKCLGEKWSHPPSCIKTDCLSLPSFENAIPMGEKKDVYKAGEQVTYTCATYYKMDGASNVTCINSRWTGRPTCRDTSCVNPPTVQNAYIVSRQMSKYPSGERVRYQCRSPYEMFGDEEVMCLNGNWTEPPQCKDSTGKCGPPPPIDNGDITSFPLSVYAPASSVEYQCQNLYQLEGNKRITCRNGQWSEPPKCLHPCVISREIMENYNIALRWTAKQKLYSRTGESVEFVCKRGYRLSSRSHTLRTTCWDGKLEYPTCAKR
glycan array binding signal (z-score) [1]: 3.46
glycan array binding signal (z-score) [2]: 0.586
glycan array binding signal (z-score) [3]: 3.15
glycan array binding signal (z-score) [4]: -0.294
glycan array binding signal (z-score) [5]: 3.61
glycan array binding signal (z-score) [6]: -0.418
glycan array binding signal (z-score) [7]: -0.355
glycan array binding signal (z-score) [8]: -0.467
glycan array binding signal (z-score) [9]: -0.403
glycan array binding signal (z-score) [10]: -0.248
glycan array binding signal (z-score) [11]: -0.173
glycan array binding signal (z-score) [12]: -0.316
glycan array binding signal (z-score) [13]: -0.537
glycan array binding signal (z-score) [14]: -0.168
glycan array binding signal (z-score) [15]: 11.8
glycan array binding signal (z-score) [16]: 0.498
glycan array binding signal (z-score) [17]: -0.015
glycan array binding signal (z-score) [18]: 2.51
glycan array binding signal (z-score) [19]: 1
glycan array binding signal (z-score) [20]: 0.172
glycan array binding signal (z-score) [21]: -0.101
glycan array binding signal (z-score) [22]: 1.99
glycan array binding signal (z-score) [23]: 0.253
glycan array binding signal (z-score) [24]: -0.282
glycan array binding signal (z-score) [25]: -0.221
glycan array binding signal (z-score) [26]: 0.231
glycan array binding signal (z-score) [27]: -0.439
glycan array binding signal (z-score) [28]: -0.053
glycan array binding signal (z-score) [29]: -0.411

B2: S100A12 (Homo sapiens), P80511 (protein)
chain: MTKLEEHLEGIVNIFHQYSVRKGHFDTLSKGELKQLLTKELANTIKNIKDKAVIDEIFQGLDANQDEQVDFQEFISLVAIALKAAHYHTHKE
glycan array binding signal (z-score) [1]: 1.87
glycan array binding signal (z-score) [30]: -0.259
glycan array binding signal (z-score) [3]: -0.748
glycan array binding signal (z-score) [4]: -0.758
glycan array binding signal (z-score) [31]: -0.154
glycan array binding signal (z-score) [32]: -0.766
glycan array binding signal (z-score) [33]: 0.006
glycan array binding signal (z-score) [34]: -0.056
glycan array binding signal (z-score) [35]: -0.226
glycan array binding signal (z-score) [36]: -0.768
glycan array binding signal (z-score) [37]: -0.528
glycan array binding signal (z-score) [38]: 0.207
glycan array binding signal (z-score) [39]: 2.45
glycan array binding signal (z-score) [40]: 2.67
glycan array binding signal (z-score) [15]: 2.83
glycan array binding signal (z-score) [41]: 2.91
glycan array binding signal (z-score) [16]: 2.19
glycan array binding signal (z-score) [42]: 0.368
glycan array binding signal (z-score) [43]: 1.79
glycan array binding signal (z-score) [21]: -0.158
glycan array binding signal (z-score) [44]: -0.903
glycan array binding signal (z-score) [45]: -0.256
glycan array binding signal (z-score) [46]: -0.704
glycan array binding signal (z-score) [47]: -0.943
glycan array binding signal (z-score) [48]: 0.727
glycan array binding signal (z-score) [29]: -0.009
